Experimental data from PubChem BioAssay (NCI).
The panel holds about 83,000 compounds, 20% with a hit somewhere; the sample as a whole holds those more often.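 Single-dose data. Exposure time 48 hours. Values below 10 considered active.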 Calls of active or inactive are those of the source.

Columns and labels:
Assay in all cases: NCI-60 one-dose screen, 48 h (100 = growth as untreated, 0 = no growth, -100 = all killed)
Settings in all cases: 10 µM unless noted
[1] = test system: T-47D breast
[2] = test system: BT-549 breast
[3] = test system: MDA-MB-435 melanoma
[4] = test system: SW-620 colon
[5] = test system: MCF7 breast
[6] = test system: HCT-116 colon
[7] = test system: HCC-2998 colon
[8] = test system: KM12 colon

Measured: growth

Cc1c(Cl)cccc1NC(=O)c1sc2nc3c(cc2c1N)CCCC3
active: [3] -16.1%
inactive: [1] 35% | [2] 52.6% | [4] 19.2% | [5] 16.3% | [6] 24.4% | [7] 58.5% | [8] 23.6%

CCNc1nc(-c2ccc(Cl)c(OC)c2)c(-c2ccnc(NCCNS(=O)(=O)c3ccc(Cl)cc3)n2)s1
inactive: [1] 32.5% | [4] 29.5% | [7] 56.3% | [8] 48.8%
active: [2] 5.74% | [3] 6.21% | [5] 6.61% | [6] 7.13%

CC(C)C(=O)Nc1ncc(C(=O)NCCN(Cc2ccccc2)C(=O)c2ccc(S(=O)(=O)Nc3ccccc3)cc2)s1
inactive: [1] 91.7% | [2] 89.2% | [3] 98.1% | [4] 107% | [5] 85.8% | [6] 90.9% | [7] 106% | [8] 105%

COc1cc(C2=Nc3c(N)nc(N)nc3NC(c3cccc(Nc4ccnc5cc(C(F)(F)F)ccc45)c3)C2)cc(OC)c1OC (stereo unspecified)
inactive: [1] 95.4% | [2] 112% | [3] 69.2% | [4] 78.7% | [5] 37.3% | [6] 48.9% | [7] 77.2% | [8] 66.4%

CCCCC1=C(Br)C(=O)c2ncccc2C1=O
inactive: [1] 71.2% | [2] 94.4% | [3] 105% | [4] 60.2% | [5] 89.5% | [6] 62.6% | [7] 108% | [8] 96.9%

CC1=C2[C@@H](CC1)[C@]1(C)O[C@@](C(C)C)(C[C@H]1OC(=O)CO)[C@H]2OC(=O)CCCc1ccccc1
inactive: [1] 25.3% | [2] 53.3% | [3] 78.7% | [4] 77.3% | [5] 82.4% | [6] 68.7% | [7] 84% | [8] 60.9%

CN(Cc1ccccc1)c1nc(Cl)c(C2CC(c3ccc(Cl)cc3)=NN2c2cc(Cl)cc(Cl)c2)s1 (stereo unspecified)
inactive: [1] 84.9% | [2] 101% | [3] 103% | [4] 98.8% | [5] 79.8% | [6] 88.6% | [7] 90.9% | [8] 103%

CCCN1C(=O)N(CCC)C2C1NC(=S)N2/N=C/C=C/c1ccccc1OC (stereo unspecified)
active: [3] -56.1%
inactive: [1] 40.3% | [2] 56% | [4] 22% | [5] 17.4% | [6] 18.3% | [7] 20.3% | [8] 21.1%

COc1cc(CNC(=O)CCCC/C=C/C(C)C)ccc1OCc1cn(-c2cccc([N+](=O)[O-])c2)nn1
inactive: [1] 72.3% | [2] 96.3% | [3] 101% | [4] 97.4% | [5] 74.1% | [6] 42% | [7] 101% | [8] 91.2%

C=C1/C(=C\C=C2/CCC[C@]3(C)[C@@H]([C@H](C)CCCC(C)(C)O)CC[C@@H]23)C[C@@H](OC(=O)CBr)C[C@@H]1O
inactive: [1] 81.7% | [3] 90.4% | [4] 70.7% | [5] 34.9% | [6] 80.9% | [7] 107% | [8] 57.9%
active: [2] -58.1%

CN(CCNc1ccc(C(=N)N)cc1)c1ccc(C(=N)N)cc1
inactive: [1] 126% | [2] 102% | [3] 92.6% | [4] 98.6% | [5] 116% | [6] 101% | [7] 99.6% | [8] 86.2%

Oc1ccc(Cc2ccc(O)c3ncccc23)c2cccnc12
active: [1] -3.14% | [5] 3.18%
inactive: [2] 29.4% | [3] 12.6% | [4] 16.7% | [6] 15.2% | [7] 19.2% | [8] 15.8%

Cn1cc(-c2csc(-c3cn(C)c4ccc(F)cc34)n2)c2cnccc21
active: [1] -44.1% | [3] -90.7% | [4] -67.1% | [5] -49.3% | [6] -90.3% | [7] -78.4% | [8] 0.588%
inactive: [2] 84%

C#Cc1cccc(Nc2ncnc3ccc(-c4cnc(Cl)c(NS(C)(=O)=O)c4)cc23)c1
active: [1] -46.8% | [2] -35.4% | [3] -55.2% | [4] 2.56% | [5] -0.512% | [6] -55% | [7] -62.5% | [8] -54.3%

C[C@@H]1N=C(c2ccc(Cl)cc2Cl)Nc2nc3ccccn3c2C1=O
active: [3] -16.6%
inactive: [1] 64.3% | [2] 55.6% | [4] 25.2% | [5] 16.8% | [6] 28.1% | [7] 75.4% | [8] 23.8%

O=C1C2C(c3cccs3)C=C(c3ccc(Cl)cc3)N2C(=S)N1c1ccccc1 (stereo unspecified)
inactive: [1] 100% | [2] 92.4% | [3] 110% | [4] 102% | [5] 90.9% | [6] 101% | [7] 111% | [8] 104%

COC(=O)c1cc(-c2cc(OC)c(OC)c(OC)c2)[nH]c1N/N=C/c1c(Cl)cccc1Cl
active: [1] 9.55% | [3] -2.15% | [5] 7.14% | [6] 5.15% | [7] -62%
inactive: [2] 128% | [4] 44.9% | [8] 15%

COc1cc(OCc2cccc(-c3ccc4c(c3)OCCO4)c2C)cc(OC)c1C=O
inactive: [1] 10.1% | [2] 56.6% | [3] 52.9% | [4] 70.2% | [5] 22.6% | [6] 44.1% | [7] 70.3% | [8] 78.9%

NC(=O)[C@@H]1Cc2ccccc2CN1C(=O)c1ccc2c(c1)Cc1ccccc1-2
inactive: [1] 57.2% | [2] 63.1% | [3] 77.7% | [4] 110% | [5] 70.8% | [6] 81.1% | [7] 98.9% | [8] 88.6%

N#CSCc1cc(Cl)c(CSC#N)cc1Cl
inactive: [1] 90% | [2] 39.7% | [3] 34.9% | [4] 20.6% | [5] 24.5% | [6] 34.7% | [7] 97% | [8] 85.5%

CC(=O)Oc1ccccc1C(=O)N(Cc1ccc2c(Cl)cc(Cl)c(O)c2n1)c1ccccc1
inactive: [1] 40.7% | [2] 77.3% | [3] 54.3% | [4] 29.1% | [5] 34.7% | [6] 30.9% | [7] 60.1% | [8] 39.6%

COc1ccc(Nc2nccc(Nc3ccc4[nH]ncc4c3)n2)cc1
active: [1] -3.74%
inactive: [2] 44.2% | [3] 34.9% | [4] 24.8% | [5] 13.3% | [6] 19.3% | [7] 63.4% | [8] 10%

CC(C)(C)c1ccc(C(=O)Nc2sc3c(c2C#N)CCC(=O)C3)cc1
active: [1] -31.8% | [2] -11.7% | [3] 6.81% | [4] -51% | [5] 8.36% | [6] 2.24%
inactive: [7] 48.1% | [8] 12%

COc1ccc(C(c2cc(OC)c(OC)c(OC)c2)n2cncn2)cc1O (stereo unspecified)
inactive: [1] 35% | [2] 11.3% | [4] 29.1% | [5] 17.9% | [7] 25.3% | [8] 21.8%
active: [3] -46.2% | [6] 7.25%

Cc1c(C(=O)C(SC(=S)N2CCOCC2)SC(=S)N2CCOCC2)nnn1-c1ccc([N+](=O)[O-])cc1
inactive: [1] 92.3% | [2] 92.5% | [3] 105% | [4] 100% | [5] 79.5% | [6] 96.5% | [7] 104% | [8] 111%

Cc1ccc(Nc2cc(N)nc(N)n2)cc1
inactive: [1] 98.9% | [2] 113% | [3] 106% | [4] 102% | [5] 86.5% | [6] 104% | [7] 96% | [8] 95.5%

N=C(N)c1ccc(-c2ccc(-c3ccccc3)s2)nc1
inactive: [1] 79.5% | [2] 98.7% | [3] 85.8% | [4] 57.4% | [5] 41.3% | [6] 46.9% | [7] 58.9% | [8] 39.4%

OC1CSSC1Cn1cnc2c(Nc3ccc(F)c(Cl)c3)ncnc21 (stereo unspecified)
inactive: [1] 61.4% | [2] 119% | [3] 63.8% | [4] 104% | [5] 45.7% | [6] 74.7% | [7] 96.4% | [8] 73.2%

Nc1ncc(-c2ccc3ncnc(N4CCc5cc(F)c(Cl)cc54)c3c2)cc1C(F)(F)F
active: [3] 0.606% | [5] 8.11%
inactive: [1] 20.4% | [2] 14.8% | [4] 38.2% | [6] 21.3% | [7] 36.2% | [8] 40.2%

Oc1ccc(C(c2ccc(O)cc2)c2ccc(Cl)cn2)cc1
active: [1] -34.4% | [2] -30.1% | [5] -17.3% | [7] 1.05%
inactive: [3] 101% | [4] 106% | [6] 27.6% | [8] 20.8%

C=CCn1c(SCC(=O)Nc2ccc(C(=O)/C=C/c3ccc(Cl)cc3)cc2)nnc1-c1ccc(Cl)c(Cl)c1
inactive: [1] 76.6% | [2] 78% | [3] 37.9% | [4] 90.9% | [5] 19.7% | [7] 95.9% | [8] 85.2%
active: [6] -71.5%

CNC1=C(Br)C(=O)c2c(C(=O)OC)c(C)nc(C)c2C1=O
inactive: [1] 62.8% | [2] 104% | [4] 48.2% | [5] 45.2% | [6] 25.3% | [7] 69.6% | [8] 62.4%
active: [3] -66.8%
